Reference: the supplement of paper PMC3334620
Whole data set: some 33,000 sequences, median “E-score (-0.5 to 0.5)” near -0.016, cut for the highest 2% near 0.3. The list comes from a sample in which the highest values are over-represented; it also holds similar and randomly drawn sequences.

target: T1, Yer184c (UniProt P39961); assay: PBM E-score (8-mer binding enrichment) (E-score (-0.5 to 0.5)); higher = stronger / more preferred TF binding; details: protein concentration: 100 nM; construct: GST-full length
T1 sequence: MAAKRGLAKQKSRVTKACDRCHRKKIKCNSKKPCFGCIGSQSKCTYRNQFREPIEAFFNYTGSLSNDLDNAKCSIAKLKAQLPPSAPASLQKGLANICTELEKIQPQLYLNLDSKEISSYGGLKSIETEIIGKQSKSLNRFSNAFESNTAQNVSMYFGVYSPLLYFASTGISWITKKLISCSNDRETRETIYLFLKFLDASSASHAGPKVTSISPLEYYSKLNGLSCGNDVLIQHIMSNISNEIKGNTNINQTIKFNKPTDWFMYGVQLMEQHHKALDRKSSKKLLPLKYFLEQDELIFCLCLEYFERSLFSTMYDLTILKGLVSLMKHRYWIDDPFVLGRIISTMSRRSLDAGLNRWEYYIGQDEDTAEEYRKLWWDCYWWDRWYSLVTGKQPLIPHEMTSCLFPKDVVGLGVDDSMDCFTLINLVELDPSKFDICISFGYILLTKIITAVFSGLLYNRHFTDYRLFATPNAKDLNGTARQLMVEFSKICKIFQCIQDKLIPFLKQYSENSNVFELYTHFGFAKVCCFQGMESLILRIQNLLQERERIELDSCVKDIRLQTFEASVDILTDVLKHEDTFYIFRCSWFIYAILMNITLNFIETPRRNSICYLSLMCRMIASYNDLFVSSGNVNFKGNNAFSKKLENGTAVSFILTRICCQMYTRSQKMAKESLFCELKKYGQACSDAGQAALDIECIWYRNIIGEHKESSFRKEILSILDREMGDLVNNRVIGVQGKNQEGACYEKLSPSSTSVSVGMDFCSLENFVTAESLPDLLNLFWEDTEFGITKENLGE
Method in brief: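 PURExpress in vitro transcription/translation supplied GST-tagged yeast transcription factors, either full-length or DNA-binding domain. Applied at about 100-200 nM to universal all-10-mer Agilent arrays double-stranded by primer extension, the bound protein was detected with fluorescent anti-GST. E-scores, modified Wilcoxon-Mann-Whitney statistics, were given by the Universal PBM Analysis Suite to ungapped eight-base words pooled with their reverse complements after masliner normalisation.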

Sequence | PBM E-score
CAGAGGGG | -0.286
CCCCGCGA | -0.0621
AGAGCCGG | 0.314
CAGCAAAA | -0.0176
ACAATCGC | 0.0673
CGTAGAGA | -0.0444
ATACCGAT | 0.11
AATGCCCG | -0.121
TGTCGGAA | 0.163
AACGATAA | 0.0408
AGCTCCGA | 0.251
AGTTCCGC | 0.305
GGTCGGAA | 0.225
TACCGGCA | 0.251
GCTAGCGA | -0.147
GACTAGTA | -0.12
ACGGACAA | 0.27
ATTCGCCC | -0.127
CAAATTTA | 0.119
ATTTGCCG | 0.306
CCGCGCGC | 0.154
TGCCGACA | 0.222
GTCGCGAC | 0.315
AAAGCCGC | 0.188
GCCGGGAA | 0.331
TACAATAA | 0.14

Sequence | PBM E-score
CTTCGGAC | 0.325
ACCGCGGC | 0.344
GCGGAAGC | 0.105
AATGGGTC | -0.184
GCGGCTCA | 0.2
ACCTTGCA | -0.197
ATATATAA | 0.339
CCATTTCC | 0.13
ATATACAA | 0.219
ATTGCCGG | 0.348
AGTTACGA | 0.107
TCAGGAAA | 0.112
CACCAAAG | 0.0906
ACGGACTC | 0.0365
TGTTTTAA | 0.327
AGCACTCG | -0.0898
CGGATAAA | 0.417
AATAAATA | 0.414
CGGGCTAA | 0.0904
AAAACCCG | 0.163
AAAAACAG | 0.115
CCGGGAAA | 0.35
ATCGGCAG | 0.247
AATCGGCA | 0.289
ACCGGAGA | 0.33
AGTAACTA | 0.173

Sequence | PBM E-score
ATCGGCCG | 0.388
ACGGCTCG | 0.21
GCGCAAGA | 0.188
CGTAGCTC | -0.0585
ACCTACAC | -0.309
ATGTATGC | 0.0572
ATAGAAAA | -0.0185
CTTCGCGA | 0.0769
ATTTCCGC | 0.307
GTTAGACA | 0.222
ATATTGGC | -0.0624
GCCGGGAC | 0.263
ACGCGGTA | -0.105
CACCCGGC | 0.15
CCGAGCGC | 0.361
GATCCGAC | 0.0808
CAGCGTAC | -0.147
ATACATAT | 0.255
GCCGATAC | 0.13
CCATAGAG | -0.11
ACGGATAA | 0.299
GGTGCCGA | 0.266
GCCGCTCA | -0.0363
CGGACAAG | 0.234
ATTTAGTA | 0.328
AAATACCT | -0.105

Sequence | PBM E-score
GTAAGCGA | 0.00236
CGGCTTCC | 0.198
TCGCTCAA | 0.047
ACCATTGC | -0.0741
AGACCTAA | -0.106
GCCGGCCC | 0.343
CCGTTCCG | 0.304
ATCCGAAC | 0.261
GGCGGCAC | 0.0696
TGACGGAA | 0.17
AGCAGTGC | -0.185
GAAGAGTA | 0.113
TCGGAAAA | 0.382
GACGGACA | 0.121
GTCCGTTA | 0.207
CGGATCCA | 0.263
AGCTCGGC | 0.316
ATAGTGCA | 0.104
AAGATCCG | 0.091
AGCAGCAT | -0.206
CATGCCGA | 0.336
ATCCGGAT | 0.442
CCCGGATC | 0.318
ACCGCGGT | 0.195
CCAAAGCG | -0.0768
AGTTTCCG | 0.392

Sequence | PBM E-score
GGTCTTAA | -0.104
AAGGGGAC | -0.0399
CATCAATG | -0.0256
AATGCCGC | 0.199
CAGCCGAA | 0.229
ACGTTGCC | -0.14
GACTTTCA | -0.0149
GTACTACA | 0.0564
AAGCGAGT | 0.225
GGGCAACC | -0.121
CCACCGGC | 0.146
GGACCTGA | -0.0219
ATCAACTA | 0.178
CTCCCGGA | 0.243
CGTGCGTC | 0.0693
GCAAGGGC | -0.274
CTCCGGCC | 0.125
ACCTGCTA | -0.00094
GCTCGGAC | 0.187
ATTTCTTA | 0.216
ATCCGGTA | 0.206
ACCGGACG | 0.305
GTCTCAAC | -0.0423
CTACATAG | 0.0225
AAGGTGAA | -0.0939
AATAACGA | 0.068

Sequence | PBM E-score
TCGGTTAA | 0.333
CACTCCGG | 0.306
GGGATATA | 0.0967
GGCTGCGA | -0.00955
CTCTAACA | 0.0218
CGGATAGA | 0.338
ACGGATCA | 0.248
CCTCGGCG | 0.355
AAATGCCG | 0.353
CATCTCCC | -0.0754
ACCGGCCC | 0.13
AGGGGCAT | -0.358
AAACGCCA | 0.089
ATTCGGAG | 0.205
CCCTTTGA | -0.266
CACGGATC | 0.256
ATCCACTC | -0.00405
AGTTCGAT | -0.0396
CGGAAGCA | 0.332
AAACCCAC | 0.0014
ATCATTAG | 0.037
TAGGATCA | -0.0016
CTCACCCA | -0.0925
AAGGAAAC | 0.0646
TACAGTCA | -0.0508
GACGGATA | 0.125

Sequence | PBM E-score
CACCGAAG | 0.192
CCAGTCGG | -0.0574
AGGCTCAG | -0.163
ATAATATG | 0.132
ATCTAGCC | 0.00276
AAAATGTA | -0.017
GACGCTTA | -0.148
TTCCGAAA | 0.37
ACGTTAGT | -0.0893
AAATATCA | 0.124
ATTGGTAG | -0.0488
ATCCGACA | 0.162
CCTGTCAG | -0.101
AGCCGTAT | 0.214
ATGGTACG | 0.0122
AATCCGGT | 0.36
ACTCTCGC | -0.169
CATGCAAC | -0.00764
ACAAGGTC | -0.234
CAAGAATG | 0.103
ACATCTCC | 0.128
